Data on 35 molecules can be found in PubChem BioAssay.
Note: test concentration not given here.

The nature of one assay: basal RPMI8226 mitochondrial membrane potential changes, profiling panel, cell-based, JC-1 fluorescence, 24 h, 100 nL compound (AID 1169). Particulars: RPMI8226 myeloma, JC-1 mitochondrial potential fluorescence, higher = more signal.
`C=C(COC)/C(=C/C[C@H](OC(C)=O)c1ccc(CO)o1)c1cc(C(=O)OC)ccc1OC`: the z-score is -0.0437.
For `COC(=O)[C@@]1(Cc2ccc(OC)cc2)[C@@H]2C(=CC(=O)[C@H]2CC(=O)C(=O)N2CCCC2)CN1C(=O)c1ccccc1`, the z-score is -0.356.
Still for that read-out and setting: in the case of `Cc1ccc(N2C(=O)c3ccccc3[C@@H](C(=O)NC3CC3)[C@@H]2c2ccc(CO)cc2)nc1` it was 0.755; in that of `COCCOC(=O)N1C(=O)[C@@]2(c3cc(C#CCC(C(=O)OC)C(=O)OC)ccc31)[C@H](C(=O)Nc1nc3ccccc3s1)[C@H]1C(=O)O[C@H](c3ccccc3)[C@H](c3ccccc3)N1[C@@H]2c1ccccc1OCCO`, -0.859.
For `COCCOC(=O)N1C(=O)[C@@]2(c3cc(C#CCC(C(=O)OC)C(=O)OC)ccc31)[C@H](c1ccccc1OCCO)N1[C@H](c3ccccc3)[C@H](c3ccccc3)OC(=O)[C@H]1[C@@H]2C(=O)NC[C@H](O)c1ccccc1`, the z-score was -0.776.
On the same count and under the same terms, the figure for `CCCC[C@@H]1C[C@H]1[C@@H](NC(=O)c1ccccc1)c1ccc(C(=O)OC)cc1` is 0.461.
`O=C1[C@@]23C=C(Br)[C@H](C[C@@H]2CCOC3)[C@@]12CO2`: the z-score was -0.849.

A further assay can be described thus: basal MM1S mitochondrial membrane potential changes, profiling panel, cell-based, JC-1 fluorescence, 24 h, 100 nL compound (AID 1170). As to conditions: higher = more signal.
As to `C=C(/C(=C/C[C@H](OC(C)=O)c1ccc(CO)o1)c1cc(C(=O)OC)ccc1OC)C(C)C`, the z-score was -0.227.
For the molecule `COC(=O)[C@@]1(Cc2ccccc2)N=C(c2ccc(OCCCO)cc2)O[C@H]1c1ccccc1`, the z-score is -0.354.
Take `CC(C)C[C@@H]1NC(=O)[C@@H]2C[C@H](C(=O)NCc3ccc(F)cc3)[C@H](c3cccc(OCCO)c3)N2C1=O`: the z-score was -0.657.
Same read-out and setting: the figure for `O=C1c2ccccc2[C@](Cc2ccccc2I)(C(=O)NCCN2CCOCC2)[C@H](c2ccc(CO)cc2)N1C1CCCCC1` is -0.96; for `O=C1c2ccccc2[C@](Cc2ccccc2I)(C(=O)NCCN2CCOCC2)[C@H](c2ccc(CO)cc2)N1Cc1ccccc1Cl` it is 0.918.
Same read-out and setting: the figure for `CC(C)C(=C=CC[C@@H](O)c1ccc(OCCO)cc1)C[C@@H](O)COCc1ccccc1` is -1.11.
As for `COC(=O)[C@]1(CCC(=O)OC(C)(C)C)N=C(c2ccc(OCCCO)cc2)O[C@@H]1c1ccccc1CN=[N+]=[N-]`, the z-score is -2.7.
Consider `NC(=O)NCC#Cc1ccc2c(c1)[C@]1(C(=O)N2)[C@H](c2ccccc2OCCO)N2[C@H](c3ccccc3)[C@H](c3ccccc3)OC(=O)[C@H]2[C@@H]1C(=O)Nc1nc2ccccc2s1`, for which the z-score is -1.73.
With `C=CCC(OC(C)=O)[C@@H]1[C@@H](N(Cc2ccc(-c3ccccc3)cc2)C(=O)Cc2ccc(OC)cc2)c2cc(OCCCO)ccc2N1C(=O)Cc1ccc2ccccc2c1` (some centres not stated), the z-score came out at 0.338.
Consider `C=C(CCCC)C(=O)CC[C@@H](OC(=O)c1ccccc1-c1ccccc1C(=O)O)c1ccc(OCCO)cc1`, for which the z-score is -0.137.
Still for that read-out and setting: the figure for `CCCC[C@@H]1C[C@H]1[C@@H](NC(=O)c1ccco1)c1ccccc1C(F)(F)F` is -0.481; for `CCOC(=O)C[C@H]1[C@H](OC(=O)c2cc3ccccc3oc2=O)[C@@H](NC(=O)c2ccccc2)c2cc(OCCCO)ccc2N1C(=O)c1ccc2ccccc2n1` it is -0.0496; for `CCN(CC)c1ccc(N2CC=CC34O[C@@H]5C=CCCOC(=O)C5[C@H]3C(=O)N(CCCCCCO)[C@@H]4C2=O)cc1` (some centres not stated) it is -0.585.
As for `COC(=O)[C@@]1(Cc2ccccc2)[C@H]2c3cc(C(=O)N(C)C)n(Cc4ccsc4Br)c3C[C@H]2CN1C(=O)c1ccccc1`, the z-score is -2.
On to `COCCOC(=O)N1C(=O)[C@@]2(c3ccccc31)[C@H](c1ccccc1OCCO)N1[C@H](c3ccccc3)[C@H](c3ccccc3)OC(=O)[C@H]1[C@@H]2C(=O)N1CCN(c2ncccn2)CC1`, for which the z-score is -1.36.
For `O[C@@H](Cc1ccccc1)[C@H]1C2C=CCCC=C2CN1Cc1cccc(Cl)c1` (some centres not stated), the z-score was -2.86.
Turning to `COc1cc2c(cc1OC)CN(C(=O)[C@@H]1[C@H]3C(=O)O[C@H](c4ccccc4)[C@H](c4ccccc4)N3[C@H](c3ccccc3OCCO)[C@@]13C(=O)Nc1ccc(C#CCCO)cc13)CC2`, the z-score is -0.107.
On the same count and under the same terms, in the case of `Cc1ccc(S[C@]2(C(=O)O)CC(=O)N(C(C)C)[C@@H]2c2ccc(CO)cc2I)cc1` it was -0.56.
Consider `O=C1O[C@H](c2ccccc2)[C@H](c2ccccc2)N2[C@H]1[C@@H](C(=O)N1CCCCCCC1)[C@]1(C(=O)Nc3ccc(C#CCCO)cc31)[C@H]2c1ccccc1OCCO`, for which the z-score is -1.11.
The same measure, in the same setting: the figure for `C=CCNC(=O)[C@@H]1[C@H]2C(=O)O[C@H](c3ccccc3)[C@H](c3ccccc3)N2[C@H](c2ccc(O)cc2)[C@@]12C(=O)N(C(=O)OCCOC)c1ccc(C#CCNC(N)=O)cc12` is 0.751.
For the molecule `O=C(c1ccccc1)N1C(=O)[C@@]2(Cc3ccccc31)N=C(c1ccc(OCCCO)cc1)O[C@H]2c1ccccc1`, the z-score was -2.17.
Take `C=C(/C(=C/C[C@H](OC(C)=O)c1ccccc1OCCO)c1cnc2ccccc2c1)C(C)C`: the z-score was -0.685.
On to `CC(C)C(CO)N1C(=O)[C@@H]2C3C(=O)OCCC/C=C\[C@H]3OC23C=CCN(CCN2CCOCC2)C(=O)[C@@H]13` (some centres not stated), for which the z-score is -0.359.
The same measure, in the same setting: in the case of `CCCC[C@H]1OB(O)C[C@H]2C1=C(COC)C[C@H]1C(=O)N(C)C(=O)[C@H]12` it was -0.355; in that of `COC(=O)[C@@]1(Cc2ccc(F)cc2)[C@H]2c3cc(C(=O)N(C)C)n(Cc4ccc(Cl)c(C(F)(F)F)c4)c3C[C@H]2CN1C(=O)c1ccccc1`, -1.54.
In the case of `COc1ccc(CCNC(=O)[C@@]2(Sc3ccc(C)cc3)CC(=O)N(C3Cc4ccccc4C3)[C@@H]2c2ccc(CO)cc2I)cc1`, the z-score is -0.565.
With `CCCC[C@H]1OB(O)C[C@H]2C1=C(COC)Cn1c(=O)n(-c3ccccc3)c(=O)n12`, the z-score was -0.73.
In turn, `CN(C)CCCCCCNC(=O)[C@@H]1C[C@@H]2C(=O)N[C@@H](Cc3ccccc3)C(=O)N2[C@@H]1c1ccc(O)cc1` returned a z-score of 0.0429.
On to `C=C(COC)/C(=C/C[C@H](OC(C)=O)c1ccc(CO)o1)c1cc(C(=O)OC)ccc1OC`, for which the z-score was 0.000891.
For the molecule `COC(=O)[C@@]1(Cc2ccc(OC)cc2)[C@@H]2C(=CC(=O)[C@H]2CC(=O)C(=O)N2CCCC2)CN1C(=O)c1ccccc1`, the z-score was -1.69.
The same measure, in the same setting: the figure for `Cc1ccc(N2C(=O)c3ccccc3[C@@H](C(=O)NC3CC3)[C@@H]2c2ccc(CO)cc2)nc1` is -0.446; for `COCCOC(=O)N1C(=O)[C@@]2(c3cc(C#CCC(C(=O)OC)C(=O)OC)ccc31)[C@H](C(=O)Nc1nc3ccccc3s1)[C@H]1C(=O)O[C@H](c3ccccc3)[C@H](c3ccccc3)N1[C@@H]2c1ccccc1OCCO` it is -1.19.
On to `COCCOC(=O)N1C(=O)[C@@]2(c3cc(C#CCC(C(=O)OC)C(=O)OC)ccc31)[C@H](c1ccccc1OCCO)N1[C@H](c3ccccc3)[C@H](c3ccccc3)OC(=O)[C@H]1[C@@H]2C(=O)NC[C@H](O)c1ccccc1`, for which the z-score is -1.81.
`CCCC[C@@H]1C[C@H]1[C@@H](NC(=O)c1ccccc1)c1ccc(C(=O)OC)cc1`: the z-score was -1.12.
Turning to `O=C1[C@@]23C=C(Br)[C@H](C[C@@H]2CCOC3)[C@@]12CO2`, the z-score was -0.688.
